Data taken from the supplement of paper PMC6607015.
Counter-ions that a name gives are not always drawn.

Key:
Details in all cases: compound concentration in added solution (µM; 5 µl added to 20 µl cells): 10; 18 h
A431 [1] = test: LBPA endosome anti-LBPA integrated intensity (sum per cell), Z-score; higher = more LBPA staining
Procedure, shortened: (§1)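 Each value is a Z-score normalised in AcuityXpress from per-cell integrated LBPA or filipin intensity, taken over the whole cell or within LBPA endosomes. Duplicate 384-well imaging plates held 5 µl of 10 µM compound solution, onto which 3,500 HeLa MZ or A431 cells in 20 µl were seeded per well. After 18 h the cells were fixed in 4% PFA, stained with 6C4 anti-LBPA antibody, filipin, propidium iodide and CellTracker green, imaged four times per well at 20× and segmented in MetaXpress.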

HeLa MZ [2] = test: as above
Procedure, shortened: as §1

A431 [3] = test: whole-cell filipin (free cholesterol) integrated intensity, Z-score; higher = more cholesterol staining
Procedure, shortened: as §1

HeLa MZ [4] = test: as above
Procedure, shortened: as §1

A431 [5] = test: filipin (cholesterol) integrated intensity within LBPA endosomes, Z-score; higher = more cholesterol in LBPA endosomes
Procedure, shortened: as §1

HeLa MZ [6] = test: as above
Procedure, shortened: as §1

| SMILES | LBPA endosome anti-LBPA integrated intensity (z-score) (A431 [1]) | LBPA endosome anti-LBPA integrated intensity (z-score) (HeLa MZ [2]) | whole-cell filipin (z-score) (A431 [3]) | whole-cell filipin (z-score) (HeLa MZ [4]) | filipin (z-score) (A431 [5]) | filipin (z-score) (HeLa MZ [6]) |
| --- | --- | --- | --- | --- | --- | --- |
| CCCOc1ccc(C(=O)OCCN(CC)CC)cc1N [Proparacaine hydrochloride] | -0.432 | 0.26 | -0.369 | -0.271 | -0.454 | -0.0385 |
| Cc1nnc(SCC2=C(C(=O)O)N3C(=O)[C@@H](NC(=O)Cn4cnnn4)[C@H]3SC2)s1 [Cefazolin sodium salt] | -0.481 | -0.611 | -0.424 | -0.218 | -0.384 | -0.417 |
| COC(=O)C1=C(C#N)NC(C)=C(C(=O)OC(C)C)C1c1cccc([N+](=O)[O-])c1 (centres undefined) [Nilvadipine] | -0.407 | -0.929 | 0.11 | 0.875 | -0.268 | -0.158 |
| CN1CCN(CCCN2c3ccccc3Sc3ccc(Cl)cc32)CC1 [Prochlorperazine dimaleate] | 2.82 | 1.36 | 0.00438 | -0.198 | 1.66 | 1.98 |
| NS(=O)(=O)c1cc(Cl)c(Cl)c(S(N)(=O)=O)c1 [Dichlorphenamide] | -0.34 | -0.217 | -0.00386 | 0.196 | -0.409 | -0.301 |
| O=C1NCN(c2ccccc2)C12CCN(CCCC(c1ccc(F)cc1)c1ccc(F)cc1)CC2 [Fluspirilen] | 2.78 | 1.04 | 1.65 | 1.64 | 4.57 | 4.14 |
| O=C(O)c1ccccc1OP(=O)(O)O [Fosfosal] | -0.256 | 0.942 | -0.159 | 0.251 | -0.274 | -0.0166 |
| CC(=O)N(CC(O)CN(C(C)=O)c1c(I)c(C(=O)NCC(O)CO)c(I)c(C(=O)NCC(O)CO)c1I)c1c(I)c(C(=O)NCC(O)CO)c(I)c(C(=O)NCC(O)CO)c1I (centres undefined) [Iodixanol] | -0.538 | -0.533 | -0.268 | -0.245 | -0.464 | -0.482 |
| CCCCOc1cc(C(=O)NCCN(CC)CC)c2ccccc2n1 [Dibucaine] | 2.05 | 2.71 | 2.14 | 1.5 | 2.29 | 2.2 |
| Cn1cnc2c1c(=O)[nH]c(=O)n2C [Theobromine] | -0.566 | -1.37 | -0.361 | -0.586 | -0.492 | -0.483 |
| COc1ccc(-c2ccc(=N)n(CCCC(=O)O)n2)cc1 [Gabazine bromide] | -0.561 | -0.0518 | -0.811 | -0.576 | -0.574 | -0.549 |
| CCN(CC)Cc1cc(Nc2ccnc3cc(Cl)ccc23)ccc1O [Amodiaquin dihydrochloride dihydrate] | 2.13 | 2.23 | 0.894 | -0.209 | 1.78 | 1.72 |
| COC(c1ccccc1)(c1ccccc1)[C@H](Oc1nc(C)cc(C)n1)C(=O)O [Ambrisentan] | -0.48 | -0.16 | -0.0813 | 1.12 | -0.393 | -0.359 |
| C[C@@H]1C[C@H]2[C@@H]3C[C@H](F)C4=CC(=O)C=C[C@]4(C)[C@@]3(Cl)[C@@H](O)C[C@]2(C)[C@H]1C(=O)COC(=O)C(C)(C)C [Clocortolone pivalate] | -0.276 | -1.1 | -0.183 | -0.473 | -0.253 | -0.536 |
| CCN1C(=O)NC(c2ccccc2)C1=O (centres undefined) [Ethotoin] | -0.277 | -0.178 | -0.136 | -0.484 | -0.353 | -0.513 |
| CC[C@H](C)[C@H](N)C1=N[C@H](C(=O)N[C@@H](CC(C)C)C(=O)N[C@H](CCC(=O)O)C(=O)N[C@H](C(=O)N[C@H]2CCCCNC(=O)[C@H](CC(N)=O)NC(=O)[C@@H](CC(=O)O)NC(=O)[C@H](Cc3cnc[nH]3)NC(=O)[C@@H](Cc3ccccc3)NC(=O)[C@H]([C@@H](C)CC)NC(=O)[C@@H](CCCN)NC2=O)[C@@H](C)CC)CS1 [Bacitracin] | -0.168 | 0.277 | -0.0253 | 0.293 | -0.368 | -0.388 |
| CC(=O)Oc1cccc2c1C(=O)c1c(OC(C)=O)cc(C(=O)O)cc1C2=O [Diacerein] | -0.503 | -0.299 | -0.484 | 0.525 | -0.459 | -0.327 |
| C[C@]12CC[C@@H]3c4ccc(O)cc4C[C@@H](CCCCCCCCC[S+]([O-])CCCC(F)(F)C(F)(F)F)[C@H]3[C@@H]1CC[C@@H]2O (some centres undefined) [Fulvestrant] | 1.44 | 1.71 | 1.52 | 1.48 | 1.64 | 2.16 |
| O=C(O)c1cccnc1Nc1cccc(C(F)(F)F)c1 [Niflumic acid] | -0.414 | -0.666 | -0.705 | -0.278 | -0.444 | -0.519 |
| COc1ccccc1N1CCN(CC(O)COc2cccc3ccccc23)CC1 (centres undefined) [Naftopidil dihydrochloride] | 0.776 | 1.7 | 0.857 | 0.537 | 0.575 | 0.742 |
| c1ccc(CNc2ncnc3nc[nH]c23)cc1 [Aminopurine, 6-benzyl] | -0.375 | -0.475 | -0.69 | -0.144 | -0.46 | -0.279 |
| CSc1ccc2c(c1)C(N1CCN(C)CC1)Cc1ccccc1S2 (centres undefined) [Methiothepin maleate] | 3.25 | 1.9 | 0.963 | 0.218 | 3 | 2.66 |
| CC(C)(C)NCC(O)c1cc(O)cc(O)c1 (centres undefined) [Terbutaline hemisulfate] | -0.651 | -1.35 | -0.395 | -0.481 | -0.593 | -0.644 |
| OCCOCCN1CCN(C2=Nc3ccccc3Sc3ccccc32)CC1 [Quetiapine] | -0.603 | 0.201 | -0.454 | -0.549 | -0.515 | -0.0994 |
| Cc1cc(C(C)(C)C)c(O)c(C)c1CC1=NCCN1 [Oxymetazoline hydrochloride] | -0.605 | 0.256 | -0.84 | -0.57 | -0.491 | -0.228 |

| SMILES | LBPA endosome anti-LBPA integrated intensity (z-score) (A431 [1]) | LBPA endosome anti-LBPA integrated intensity (z-score) (HeLa MZ [2]) | whole-cell filipin (z-score) (A431 [3]) | whole-cell filipin (z-score) (HeLa MZ [4]) | filipin (z-score) (A431 [5]) | filipin (z-score) (HeLa MZ [6]) |
| --- | --- | --- | --- | --- | --- | --- |
| C[C@]12C=CC(=O)C=C1CC[C@@H]1[C@@H]2[C@@H](O)C[C@@]2(C)[C@H]1CC[C@]2(O)C(=O)CO [Prednisolone] | -0.285 | -0.493 | -0.674 | -0.403 | -0.432 | -0.544 |
| COc1ccc2c(c1)c(CC(=O)O)c(C)n2C(=O)c1ccc(Cl)cc1 [Indomethacin] | -0.426 | 0.408 | -0.694 | -0.518 | -0.524 | -0.49 |
| Oc1c(Cl)cc(Cl)c2cccnc12 [Chloroxine] | -0.792 | -1.58 | -0.709 | -1.27 | -0.75 | -0.803 |
| CN(C)CCC=C1c2ccccc2COc2ccccc21 [Doxepin hydrochloride] | 1.38 | 1.22 | 1.29 | -0.0249 | 1.62 | 1.18 |
| CC1COc2c(N3CCN(C)CC3)c(F)cc3c(=O)c(C(=O)O)cn1c23 (centres undefined) [Ofloxacin] | -0.519 | -0.166 | -0.939 | 0.125 | -0.532 | -0.106 |
| CCN(CC)CCNC(=O)c1cc(S(C)(=O)=O)ccc1OC [Tiapride hydrochloride] | -0.48 | 0.333 | -0.576 | -0.522 | -0.565 | -0.513 |
| C[N+](C)(C)CCCCCC[N+](C)(C)C [Hexamethonium dibromide dihydrate] | -0.482 | -1.09 | -0.483 | -0.775 | -0.514 | -0.624 |
| CN1CCN(C(c2ccccc2)c2ccccc2)CC1 [Cyclizine hydrochloride] | -0.35 | 0.424 | -0.0386 | -0.181 | -0.285 | 0.0272 |
| CN(C)CCCN1c2ccccc2CCc2ccccc21 [Imipramine hydrochloride] | 0.746 | 0.11 | 0.885 | -0.699 | 1.08 | 0.828 |
| COc1cc(C)nc(-n2nc(C)cc2OC)n1 [Epirizole] | -0.401 | -0.156 | -0.543 | -1.08 | -0.458 | -0.525 |
| CN/C(=N\CCSCc1nc[nH]c1C)NC#N [Cimetidine] | -0.436 | -0.604 | -0.5 | -0.3 | -0.458 | -0.409 |
| Cc1cccc(Nc2ccncc2S(=O)(=O)NC(=O)NC(C)C)c1 [Torsemide] | -0.347 | -0.115 | 0.00281 | 0.228 | -0.452 | -0.394 |
| C#C[C@]1(O)CC[C@H]2[C@@H]3CCC4=C(CCC(=O)C4)[C@H]3CC[C@@]21C [Norethynodrel] | -0.487 | -0.658 | -0.784 | -0.871 | -0.48 | -0.512 |
| COC(=O)C1=C(C)NC(C)=C(C(=O)OC)C1c1ccccc1[N+](=O)[O-] [Nifedipine] | -0.346 | -0.877 | -0.739 | -0.61 | -0.513 | -0.614 |
| COc1ccc(C(=O)c2ccccc2)c(O)c1 [Oxybenzone] | -0.5 | -0.722 | -0.24 | 0.387 | -0.525 | -0.452 |
| COc1cc([S+](C)[O-])ccc1-c1nc2cccnc2[nH]1 (centres undefined) [Sulmazole] | -0.64 | -1.23 | -0.818 | -0.362 | -0.483 | -0.399 |
| CCCCc1nc(Cl)c(CO)n1Cc1ccc(-c2ccccc2-c2nnn[nH]2)cc1 [Losartan] | -0.107 | -0.132 | 0.421 | -0.132 | -0.313 | -0.537 |
| CCN(CC)CCOC(=O)C(Cc1cccc2ccccc12)CC1CCCO1 (centres undefined) [Nafronyl oxalate] | 1.69 | 2.05 | 1.62 | 0.888 | 1.25 | 1.15 |
| N=C(N)NS(=O)(=O)c1ccc(N)cc1 [Sulfaguanidine] | -0.422 | -1.14 | -0.502 | -0.128 | -0.444 | -0.493 |
| CC(=O)/N=c1/sc(S(N)(=O)=O)nn1C [Methazolamide] | -0.623 | -1.23 | -0.758 | -0.523 | -0.506 | -0.535 |
| O=C1OCCN1/N=C/c1ccc([N+](=O)[O-])o1 [Furazolidone] | -0.473 | -0.0304 | -0.00282 | 0.522 | -0.483 | -0.65 |
| O=C1C(CC[S+]([O-])c2ccccc2)C(=O)N(c2ccccc2)N1c1ccccc1 (centres undefined) [Sulfinpyrazone] | -0.368 | 0.025 | 0.303 | -0.59 | -0.319 | -0.446 |
| C#C[C@]1(O)CC[C@H]2[C@@H]3CCC4=CC(=O)CC[C@@H]4[C@H]3CC[C@@]21C [Norethindrone] | -0.462 | -0.0403 | -0.665 | -0.306 | -0.425 | -0.487 |
| Clc1cccc(Cl)c1NC1=NCCN1 [Clonidine hydrochloride] | -0.318 | -0.0581 | -0.585 | -0.0901 | -0.436 | -0.268 |
